AmpC no deterg – qHTS Inhibitors of AmpC Beta-Lactamase (assay without detergent) | AID 485341, 2010 | hit rate 0.52% among 330,000 | AmpC nitrocefin hydrolysis, absorbance 480 nm, 0.0001% Triton | Potency, µM (doses to about 57.1 µM), hits mostly inhibitors; also: nearly all actives have a fitted effect of over 20% in size
Target sequence (P00811 whole entry, looked up): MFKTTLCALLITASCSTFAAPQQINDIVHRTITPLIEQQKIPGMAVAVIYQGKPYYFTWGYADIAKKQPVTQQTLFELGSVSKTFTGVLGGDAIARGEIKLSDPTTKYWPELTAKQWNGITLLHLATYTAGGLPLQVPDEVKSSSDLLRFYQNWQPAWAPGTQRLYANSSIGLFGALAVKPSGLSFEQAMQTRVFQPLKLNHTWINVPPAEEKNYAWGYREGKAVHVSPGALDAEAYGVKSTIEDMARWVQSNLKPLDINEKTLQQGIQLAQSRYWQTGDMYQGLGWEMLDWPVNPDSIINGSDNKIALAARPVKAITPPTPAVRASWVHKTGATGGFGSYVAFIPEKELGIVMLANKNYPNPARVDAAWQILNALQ
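20 mM phosphate pH 7.0 + 0.01% (detergent screen) or 0.0001% Triton X-100; 5.3 nM AmpC reagent; cpd preinc 15 min RT; nitrocefin (800 uM stock) to start; A480 q20 s × 4 min; Activity was normalised to no-enzyme and no-compound control wells.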
Sm TGR block – qHTS Assay for the Inhibitors of Schistosoma Mansoni Peroxiredoxins | Schistosoma mansoni thioredoxin glutathione reductase (TGR), Q962Y6 | purified TGR, DTNB reduction, TNB absorbance 405 nm | Potency, µM (top dose mostly 114 µM), actives largely listed as inhibitors | hit rate 3% among 360,000 | AID 485364, 2010; also: nearly all actives have a fitted effect of over 60% in size
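First, TGR (20 nM dispensed) and NADPH were mixed with compound. Second, a 15 min room-temperature incubation followed. Third, further NADPH and then DTNB were added to start the reaction. Finally, TNB absorbance was monitored kinetically.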
AmpC inh detg – qHTS Inhibitors of AmpC Beta-Lactamase (assay with detergent) | AmpC hydrolysis of nitrocefin, absorbance 480 nm, 0.01% Triton | Potency, µM (top dose mostly 114 µM), most hits filed as inhibitors | hit rate 0.041% among 370,000; also: nearly all actives have a fitted effect of over 25% in size
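20 mM phosphate pH 7.0 + 0.01% (detergent screen) or 0.0001% Triton X-100; 5.3 nM AmpC reagent; cpd preinc 15 min RT; nitrocefin (800 uM stock) to start; A480 q20 s × 4 min; Activity was normalised to no-enzyme and no-compound control wells.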
Each line names hits and unclear results; the compound was inactive in the other large screens. Sampled rows, rich in hits. Any-hit rate of the full collection: about 3.3%. Calls follow the shape of the dose curve; as a rule, active = well fitted curve in the direction sought with a large enough effect; inconclusive = small, poorly fitted or top-dose-only effect, or another doubt; inactive = no such curve, though single readings can be large; an effect the other way counts as inactive or inconclusive.

CC1(OC(=O)CCc2ccccc2)C(=O)C=C2C=C(c3ccc(C#N)cc3)N(C3CCCCC3)C=C2C1=O (stereo not given)	none
COc1ccc(-n2nc3c(c2NC(=O)c2ccco2)CS(=O)(=O)C3)cc1	Sm TGR block 44.7µM
COc1cc2c(=O)n(Cc3ccccc3Cl)c(=O)n(CC(=O)Nc3ccccc3)c2cc1OC	none (no result: AmpC no deterg)
COc1ccc(-n2c(=S)[nH]c(=O)c3cccnc32)cc1	Sm TGR block 18µM
CCOc1ccc(-n2c(SCC(=O)Nc3ccc(OC)cc3OC)nc3c(c2=O)SCC3)cc1	none
COc1ccc(-c2nnnn2CCc2ccccc2)cc1	AmpC no deterg 0.2µM
COc1ccc(Cl)cc1Nc1ncnc2sc(C)c(S(=O)(=O)N3CCC(C)CC3)c12	none
Cc1cccc(CCNC(=O)C2CCN(S(=O)(=O)c3c(C)nn(C)c3C)CC2)c1	AmpC inh detg inconclusive
N#C/C(=C\c1ccc(C(=O)O)cc1)c1nc2sc3c(c2c(=O)[nH]1)CCCC3	none
Cc1ccc(-c2nc(C#N)c(NCc3cccc4c3OCO4)o2)cc1	AmpC no deterg 0.32µM
Nc1ccc(-c2nc3ccc(N)cc3o2)cc1	none
Cc1nc2c3cccnc3nn2c(C)c1CCC(=O)NCc1ccccc1	none (no result: AmpC no deterg)
O=C(Nc1ccc(Cl)cc1)C1C2CCC3C(CCC21)C3(Cl)Cl (stereo not given)	none
COc1ccc(CN(CCC(c2ccccc2)c2ccco2)C(=O)c2ccco2)cc1 (stereo not given)	Sm TGR block 35µM, AmpC inh detg inconclusive
O=C(CNC(=O)/C=C/c1ccco1)N=Nc1c(O)[nH]c2ccccc12	Sm TGR block 7.1µM
Cn1nnnc1SC1CC(=O)N(c2ccccc2)C1=O (stereo not given)	Sm TGR block 1.6µM
CCOC(=O)/C(=C/c1ccco1)NC(=O)c1ccc(Br)o1	Sm TGR block 17.8µM
O=C1NCCCc2c1oc1ccc(O)cc21	none
COCC(C)NC(=O)/C=C/c1ccc(OC)cc1 (stereo not given)	none
C=CCN(c1ccccc1)S(=O)(=O)c1cccc(C(=O)Nc2ccncc2)c1	none
N#C/C(=C\c1ccc(-c2ccc(Br)cc2)o1)C(=O)NCCc1c[nH]c2ccccc12	AmpC no deterg 8.9µM
O=[N+]([O-])c1ccc(S(=O)(=O)N2CCN(c3ccc(N4CCOCC4)nn3)CC2)cc1	none
CN(C)Cc1c(O)ccc2c1O/C(=C\C=C\c1ccccc1)C2=O	Sm TGR block 11µM
Cc1nn(-c2ccccc2)c(C)c1/C=N/NC(=O)CSc1nnc(SCc2cccc3ccccc23)s1	AmpC no deterg 2.24µM
CC[C@H]1OC(=O)C[C@@H](O)[C@H](C)[C@@H](O[C@@H]2O[C@H](C)C[C@H](N(C)C)[C@H]2O)[C@@H](CC=O)C[C@@H](C)C(=O)C=C[C@]2(C)O[C@H]2[C@@H]1C	Sm TGR block inconclusive
CN(CC(=O)Nc1cccc(F)c1)CC(=O)Nc1ccccc1Oc1ccccc1	none
O=C(NC(=S)Nc1cc(Cl)ccc1N1CCOCC1)c1ccc(-c2cccc(Cl)c2)o1	none
CCOc1ccc(CCNC(=O)/C=C/c2ccco2)cc1OCC	Sm TGR block 6.3µM
CC(C)c1ccc(Nc2cc(C(=O)NCCc3ccccc3)c3ccccc3n2)cc1	none (no result: AmpC no deterg)
Cc1cccc(NC(c2cccc(Cl)c2)c2ccc3cccnc3c2O)n1 (stereo not given)	Sm TGR block 4.5µM (no result: AmpC no deterg)
CCOC(=O)c1cccc(NC(=O)Nc2ccc3c(c2)N(C)C(=O)c2ccccc2S3)c1	none (no result: AmpC no deterg)
O=C(NCCCNC(=O)c1cnccn1)c1ccc(Cl)c(Cl)c1	none
COc1ccc(S(=O)(=O)Nc2ccccc2C(F)(F)F)cc1	none
O=C(/C=C/c1ccco1)N(Cc1cccc(Cl)c1)C1CCS(=O)(=O)C1 (stereo not given)	Sm TGR block 2.82µM, AmpC inh detg inconclusive
CCn1nc(C)c(CNC(=O)c2ccc(OC3CCN(Cc4ccccn4)CC3)cc2)c1C	none
COc1ccc(C(NC(=O)/C=C\c2ccco2)c2ccc(OC)c(OC)c2)cc1 (stereo not given)	Sm TGR block 13µM, AmpC inh detg inconclusive
COC(=O)c1c(C)[nH]c(C(=O)OCC(=O)c2c(N)n(CC(C)C)c(=O)n(C)c2=O)c1C	none (no result: Sm TGR block, AmpC inh detg)
CNc1ncnc2c1cnn2-c1ccc(C)c(C)c1	none (no result: AmpC no deterg)
CCn1c(=O)c2sccc2n2c(CCCC(=O)N3CCN(c4ccc(F)cc4)CC3)nnc12	none (no result: AmpC no deterg)
CC(C)(C)NC(=O)/C(=C/c1ccco1)c1ccccc1	Sm TGR block inconclusive
Oc1cccc(/C=N/N(Cc2ccccc2)c2ccccc2)c1	none
Cc1ccc(C(=O)NC(=C(Cl)Cl)S(=O)(=O)c2ccc(Cl)cc2)cc1	none (no result: Sm TGR block)
CC(=O)Nc1ccc(Nc2nc(-c3sc(NC(C)=O)nc3C)cs2)cc1	AmpC no deterg 1.8µM
CC(NC(=O)c1nn(C)c2c1CSc1ccccc1-2)c1ccccc1 (stereo not given)	none (no result: AmpC no deterg)
O=C(Nc1ccc(Cl)cc1)c1ccc(-n2cccn2)c([N+](=O)[O-])c1	none
Cc1ccc(CCNC(=O)C2CCN(S(=O)(=O)c3c(C)nn(C)c3C)CC2)cc1	AmpC no deterg 2.51µM, AmpC inh detg inconclusive
COc1ccc(OC)c(S(=O)(=O)N2CCC(n3c(C)nc4cccnc43)CC2)c1	none (no result: AmpC no deterg)
COc1ccc(NC(=O)CC2C(=O)N(c3cccc(OC)c3)C(=O)N2CCC(C)C)cc1 (stereo not given)	none
COc1ccccc1NC(=O)c1nn(-c2ccccc2)ccc1=O	AmpC no deterg 0.14µM
S=C(Nc1cccc(Cl)c1)N1CCN(Cc2ccccc2)CC1	none
Cc1cccc(NC(=O)CSc2nc3c(oc4ccccc43)c(=O)n2Cc2ccco2)c1	none (no result: AmpC no deterg)
COc1ccc(-n2ccnc2CN2CCN(C3CCCC3)C(CCO)C2)cc1 (stereo not given)	Sm TGR block 25.1µM
Cc1cc(NC(=O)COc2cccc([N+](=O)[O-])c2)no1	Sm TGR block 45µM
CN1C(=O)/C(=C/c2ccc(O)c([N+](=O)[O-])c2)N(C)C1=S	none (no result: Sm TGR block)
Cc1ccc(S(=O)(=O)c2c(Nc3ccc(C)c(C)c3)sc(C(=O)c3ccc4c(c3)OCO4)c2N)cc1	AmpC inh detg inconclusive (no result: AmpC no deterg)
CC(SC(=S)N1CCCC1)C(=O)O (stereo not given)	none
Cc1cc(C=O)c(C)n1-c1ccc(N2CCOCC2)c([N+](=O)[O-])c1	none
Oc1ccc(CNc2ccccc2F)c2cccnc12	Sm TGR block 0.11µM, AmpC inh detg inconclusive
Cc1nn(Cc2ccc(Cl)cc2)c(C)c1NC(=O)c1cc(-c2ccco2)on1	Sm TGR block inconclusive
O=C(O)c1ccc(NS(=O)(=O)c2cc(Cl)sc2Cl)cc1	none
CC(C)c1ccc(OCc2cc(=O)n3c(-c4ccccc4)csc3n2)cc1	none (no result: AmpC no deterg)
O=C1NC(=S)N(C2CC2)C(=O)/C1=C/c1ccc2c(c1)CCN2CCCCl	Sm TGR block inconclusive
Cc1sc2ncn(CC(=O)N(C)c3cccc(C(F)(F)F)c3)c(=O)c2c1S(=O)(=O)N1CCN(c2ncccn2)CC1	none (no result: AmpC no deterg)
COc1ccc(-c2n[nH]c(=S)n2C2CCCCC2)cc1	Sm TGR block 89.1µM
Cn1c(=O)c2c(nc(CN3CCC(Cc4ccccc4)CC3)n2CCN2CCOCC2)n(C)c1=O	none
O=C1NC(=O)N(c2ccccc2)C1=O	none
